According to PubChem BioAssay AID492956 (The Scripps Research Institute Molecular Screening Center, 2010):
Out of some 340,000 compounds screened, about 3,300 (0.97%) were called active. Only a selection was taken, and actives are over-represented in it overall. A number with no mark means an inactive call.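 The calls were made as follows: active = inhibition above the mean over all tested compounds plus 3 SD (cut at about 30% in these data); inactive = the rest.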

The compounds below were run against Platelet-activating factor acetylhydrolase 2, cytoplasmic (Homo sapiens) (UniProt Q99487) (assay: PAFAH2 enzyme inhibitors, primary screen, biochemical, fluorescence polarization, human (AID 492956;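 also: inhibitors block probe labeling of enzyme so polarization drops; 0% = enzyme with DMSO and 100% = wells lacking PAFAH2 protein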)). Conditions: recombinant PAFAH2, FP-rhodamine activity probe, at 3.39 µM, active compounds read high.
With `COc1cc(C2C(C(=O)c3sc(C)nc3C)=C(O)C(=O)N2CCN(C)C)cc(OC)c1OC` (stereo not drawn) the inhibition was 2.01%. Work on `COc1ccc(S(=O)(=O)N2CCOCC2)cc1NC(=O)CSc1ncnc2ccccc12` yielded an inhibition of 0.39%. Compound `COCCNC(=O)CN1C(=O)CSc2ncccc21` has an inhibition of 3.18%. Work on `C=CCNC(=O)/C=C/c1ccc(C(C)C)cc1` yielded an inhibition of 10%. In the case of `CCOc1ncccc1C(=O)OCC(=O)Nc1cccc(S(=O)(=O)N2CCCCCC2)c1`, the inhibition is reported as 60% (active). In the case of `O=C(NCc1ccccc1)C1C(=O)N(Cc2ccccc2)C(=O)C1C1(O)CCCC1` (stereo not drawn), the inhibition is reported as 3.41%. With `Cc1cc(NS(=O)(=O)c2ccc(NC(=S)NC(=O)c3ccc(F)cc3Cl)cc2)no1` the inhibition was 3.92%. With `C=CCc1c(C)nc2cc(-c3ccccc3)[nH]n2c1=O` the inhibition was 0.26%. Compound `Cc1csc(NC(=O)CSc2ccc(-c3ccc(F)cc3)nn2)n1` has an inhibition of 1.11%. Compound `O=C(COC(=O)c1ccc(F)cc1)NCCCc1ccccc1` has an inhibition of 21.2%. For `O=C(COC(=O)c1ccc2ncsc2c1)Nc1ccc(Cl)cc1`, the inhibition was 81.4% (active). For `O=c1oc(-c2ccccc2NS(=O)(=O)c2ccc(Cl)cc2)nc2ccccc12`, the inhibition was 82.1% (active). In the case of `O=C(Cn1nnc2ccccc2c1=O)NCc1ccc(Cl)cc1`, the inhibition is reported as 4.44%. `Cc1cc(C)nc(NC(=O)c2cccc([N+](=O)[O-])c2)c1` showed an inhibition of -7.58%. Work on `O=C(COC(=O)c1c2c(nc3ccccc13)CCCC2)c1ccc(Br)s1` yielded an inhibition of -8.93%. For `COc1ccc(CCn2ccc(O)c(Cc3ccc(Cl)cc3Cl)c2=O)cc1OC`, the inhibition was -2.38%. In the case of `C[C@H](NC(=O)c1ccccc1Cl)C(=O)OCC(=O)N1CCN(c2ccccc2)CC1`, the inhibition is reported as -2.12%. `C/C(=N\NC(=O)c1ccc(C)cc1)C1C(=O)c2ccccc2C1=O` gave an inhibition of 14.8%. With `Cc1ccc(Cl)cc1NC(=O)COC(=O)C1CCCCC1` the inhibition was 37.4% (active). With `O=C(COC(=O)CNC(=O)c1ccccc1F)NCC(F)(F)F` the inhibition was 1.7%. For `CCCC1OC23CCCCC2C(C#N)(C#N)C1(C#N)C(=N)O3` (stereo not drawn), the inhibition was 35.4% (active). Work on `CCOC(=O)C1CCCCN1Cc1ccc(OC)c(OC)c1OC` (stereo not drawn) yielded an inhibition of -0.46%. Work on `CN(C)S(=O)(=O)c1ccc(NC(=O)COC(=O)c2n[nH]c3ccccc23)cc1` yielded an inhibition of -1.53%. Compound `C=CCOc1ccc(C(=O)Nc2ccccc2C(=O)N2CCCC2)cc1` has an inhibition of 7.79%. With `C=C1c2cccc(OC)c2O[C@H](C(=O)OCC)[C@@H]1CCCCCC` the inhibition was 2.29%. For `COc1cc(/C=C/C(=O)OCC(=O)c2ccccc2)cc(OC)c1OC`, the inhibition was 18%. `COc1ccc(S(=O)(=O)N2CCC(C(=O)N3CCCC3)CC2)cc1C` gave an inhibition of -0.54%. `COc1cccc(NC(=O)COC(=O)/C=C/c2ccco2)c1` was tested, and the inhibition was 71.4% (active). With `C=CCOCCN(C)C1=NS(=O)(=O)c2ccccc21` the inhibition was -9.33%. Compound `CCOc1ccccc1OCC(=O)Nc1ccccc1C(=O)NC1CC1` has an inhibition of 2.58%. `CC(C)(C)c1csc(NC2=NS(=O)(=O)c3ccccc32)n1` was tested, and the inhibition was 36.9% (active). In the case of `COc1ccc(CCNC(=O)COC(=O)/C=C/c2cccs2)cc1OC`, the inhibition is reported as 6.71%. For `O=[N+]([O-])c1ccc(Oc2ccc(F)cc2Br)c2ccncc12`, the inhibition was -2.87%. `O=C(NNc1nc(N2CCCC2)nc(N2CCCC2)n1)c1ccccc1` was tested, and the inhibition was 8.18%. `O=C(Cc1ccc([N+](=O)[O-])cc1)Nc1ccc(C(=O)N2CCOCC2)cc1` was tested, and the inhibition was 1.43%. Work on `C=CCOc1ccc(/C=C/C(=O)OC(C)C(=O)Nc2ccc(NC(C)=O)cc2)cc1` (stereo not drawn) yielded an inhibition of -1.01%. For `O=C(COC(=O)CCc1c[nH]c(=O)[nH]1)Nc1ccccc1Cl`, the inhibition was 1.19%. Work on `Cc1ccc(S(=O)(=O)N(C)C)cc1NC(=O)COC(=O)c1c(C)noc1C` yielded an inhibition of -9.47%. Compound `CCOC(=O)C1=C(C)c2ccccc2OC1(C)C(=O)OCC` (stereo not drawn) has an inhibition of 0.57%. Work on `CSc1ncc(C(=O)NCCCc2ccccc2)c(C)n1` yielded an inhibition of -6.77%. Compound `CCOc1ccc2nc(/N=C/c3nc(-c4ccccc4)oc3O)sc2c1` has an inhibition of 2.86%. With `Cc1cc(C(=O)NNC(=O)CCC2CCCCC2)c(C)o1` the inhibition was 4.96%. With `CNC(=O)c1sc(NCc2ccccc2OC)nc1C` the inhibition was -0.38%. `CCN(CC(=O)NCc1ccc(Cl)cc1)C(=O)c1c(C)noc1C` was tested, and the inhibition was -0.36%. Compound `COc1cc(C(=O)NN(CCC#N)C2=NS(=O)(=O)c3ccccc32)cc(OC)c1OC` has an inhibition of 4.52%. Work on `O=C(CNC(=O)c1ccco1)OCC(=O)c1ccccc1` yielded an inhibition of 4.2%. Compound `COc1ccc(S(=O)(=O)N2CCOCC2)cc1NC(=O)CSc1nnc(NC2CC2)s1` has an inhibition of 3.17%. `COc1cc(/C=C/C(=O)OCC(=O)NC(=O)NCc2ccccc2)ccc1OCC#N` showed an inhibition of -1.43%. `N[C@@H](Cc1ccccc1)C(=O)N1CCC(C(=O)NCC(=O)Nc2ccc(F)cc2)CC1` was tested, and the inhibition was -5.9%. `CCN(CC)c1ccc(NC(=O)CN2C(=O)NC3(CCc4ccccc43)C2=O)cc1` (stereo not drawn) showed an inhibition of -0.31%. With `Oc1oc(-c2ccccc2Br)nc1/C=N/c1ccccn1` the inhibition was 68% (active). With `CCC(C)NC(=O)C1c2ccccc2Oc2ccccc21` (stereo not drawn) the inhibition was -4.35%. `COc1ccc(-c2nnc(SCC(=O)Nc3cccnc3Cl)n2C)cc1` was tested, and the inhibition was 0.74%. `O=C(Nc1nnc(SCc2c(Cl)cccc2Cl)s1)C1CCCO1` (stereo not drawn) was tested, and the inhibition was 35.8% (active). For `O=C(COC(=O)c1ccc2c(c1)OCCO2)NCc1ccccc1`, the inhibition was 51.5% (active). `O=C(COC(=O)COc1ccccc1F)Nc1cccc(S(=O)(=O)N2CCCCC2)c1` gave an inhibition of -7.67%. In the case of `CCCc1cc(=O)[nH]c(SCc2ccc(C#N)cc2)n1`, the inhibition is reported as -7.81%. For `CC(NC(=O)COC(=O)c1ccc2c(c1)OCO2)c1ccccc1` (stereo not drawn), the inhibition was 55% (active). For `CC1=NN(c2ccc(Cl)c(C(=O)O)c2)C(=O)/C1=C/c1ccc(-c2ccccc2[N+](=O)[O-])o1`, the inhibition was 36.5% (active). `CCCCn1ccnc1C(=O)c1cccc(S(=O)(=O)N2c3ccccc3CC2C)c1` (stereo not drawn) gave an inhibition of 0.31%. For `Cc1cc(C(=O)COC(=O)C2CC2)c(C)n1-c1ccc(F)cc1`, the inhibition was 44.5% (active). In the case of `COc1cc(NC(=O)COC(=O)c2cc(S(=O)(=O)N3CCOCC3)ccc2F)cc(OC)c1`, the inhibition is reported as -0.21%. `CC(NC(=O)COC(=O)c1ccc(Cl)cc1O)c1ccc(F)cc1` (stereo not drawn) was tested, and the inhibition was 11%.
